# Values joined by “and” are separate entries in the source; they are usually repeats but may differ in a detail not shown here. Identical values can stand only once. Active and inactive are the calls of the source. Unless noted, the rule behind the calls is not given here.
# What was measured:
# [1] = system: Hepatitis C virus NS3 helicase; test: HCV NS3 helicase inhibitors, primary screen, biochemical, fluorescence polarization, NIH Clinical Collection (AID 743270); settings: NS3 helicase binding to Cy5-dT15 DNA, stronger effect = higher value, concentration not given here
# [2] = molecular target: Single-stranded DNA-binding protein (Escherichia coli (strain K12)) (UniProt P0AGE0); test: E. coli SSB displacement from DNA, counter-screen for HCV NS3 helicase inhibitor project, biochemical, fluorescence polarization, NIH Clinical Collection (AID 743271; in the data active = inhibition above about 28%); settings: stronger effect = higher value, concentration not given here
# [3] = fluorescence interference in NS3h assay format, artefact control for HCV NS3 helicase inhibitor project, biochemical, NIH Clinical Collection (AID 743272); settings: fluorescence interference counterscreen, stronger effect = lower value;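 note: HCV NS3 helicase with a Cy5 labelled single stranded DNA probe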
# [4] = stimulators of nuclear beta-catenin in C2C12, primary screen, imaging, WNT3A-conditioned medium, mouse C2C12, NPC library (AID 1117326; in the data active = nuclear beta-catenin stimulation mostly above about 4.2%, no sharp cut-off; inactive = mostly below about 10%); settings: stronger effect = higher value
# [5] = stimulators of insulin release from INS-1E, primary screen, cell-based, 5 mM glucose, NPC library (AID 1117329;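 active = compound raises insulin release from rat beta cells at 5 mM glucose, no numeric limit stated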); settings: rat INS-1E insulin secretion, at 10 µM, stronger effect = higher value
# [6] = growth inhibition of GSK3B-pretreated HCT116 cells – cell-based, CellTiter-Glo, 0.2 to 20 µM (AID 1117336;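 active = compounds lowering colon cancer cell viability after pretreatment blocking the GSK3B kinase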); settings: HCT116 viability after GSK3B inhibitor, at 20 µM, stronger effect = higher value
# [7] = inhibition of endothelial tube formation, primary screen, imaging, VEGF stimulated, CD31 staining, tube area, NPC library (AID 1117340;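 active = compound that reduces growth-factor-driven endothelial tube area in a mixed cell culture, no cutoff stated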); settings: VEGF-stimulated ADSC/ECFC co-culture, at 10 µM, stronger effect = higher value
# [8] = glucagon-like peptide 1 release enhancers, primary assay, NCI-H716 cell line, NPC library (AID 1117341;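 active = compound raises GLP1 secretion from the human gut endocrine cells, with no numeric limit stated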); settings: NCI-H716 cells, at 10 µM, stronger effect = higher value
# [9] = HCT116 colon cancer cell growth inhibition, primary screen, CellTiter-Glo luminescence, NPC library (AID 1117342;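 active = compounds that lower survival of HCT116 colon cancer cells in the luminescence readout, no numeric limit stated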); settings: at 20 µM (top of the series)
# [10] = CellTiter-Glo luminescent readout of SW480 viability loss, NPC library primary (AID 1117343;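 active = compounds that lower viability of the colon cancer cells in the luminescence readout, with no numeric limit stated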); settings: CellTiter-Glo luminescence; at 20 µM (top of the series)
# [11] = decreased DLD-1 cellular survival, CellTiter-Glo luminescent readout, NPC compound collection, primary HTS (AID 1117346;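 active = compounds that lower survival of DLD-1 colon cancer cells in the luminescence readout, no cutoff given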); settings: DLD-1 viability, CellTiter-Glo luminescence; at 20 µM (top of the series)
# [12] = molecular target: 6-phosphogluconate dehydrogenase, decarboxylating (Homo sapiens) (UniProt P52209); test: 6PGD enzyme inhibitors, primary screen, biochemical, human, recombinant enzyme, NADPH absorbance (AID 1159550;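 active = at least 20% inhibition of 6-phosphogluconate dehydrogenase activity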); settings: recombinant 6PGD, NADPH absorbance 341 nm; at 10 µM; stronger effect = higher value
# [13] = differential killing of epithelial or mesenchymal cells, primary screen, imaging, PC-3E GFP, TEM4-18 mCherry, co-culture (AID 1345086;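 active = compounds killing one labelled cell type while sparing the other, by normalised counts and ratio limits, not self-fluorescent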;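 for all read-outs here: cells exposed to compound for 72 h before imaging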;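 for red/green cell ratio (normalised): normalised mesenchymal count divided by normalised epithelial count so high means epithelial killing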); settings: imaging cell counts, at 1 µM; for red/green cell ratio (normalised): actives lie on both sides, counts scaled to control wells, 1 = unselective
# [14] = survival rescue of mitochondrial mutant cells in low glucose, primary screen, MELAS cybrids, Rieske KO mouse fibroblasts, CellTiter-Glo (AID 1508586;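 active = mean z-score across replicates of 1.96 or higher in either the MELAS or the Rieske mutant cell line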;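 note: z relative to plate mean and SD of compound and empty wells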)
# [15] = molecular target: NAD(+) hydrolase SARM1 (Homo sapiens) (UniProt Q6SZW1); test: SARM1 TIR NADase inhibitors, cell lysate, NAD-Glo luminescence (AID 1508614;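 active = compound whose remaining NAD level is above about 45 nM, limit read from the data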;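 note: higher remaining NAD means stronger inhibition of SARM1 NADase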); settings: SAM-TIR HEK293T lysate NADase, at 1 µM, stronger effect = higher value
# [16] = molecular target: Mitogen-activated protein kinase 7 (Homo sapiens) (UniProt Q13164); test: ERK5 transactivation activators in reporter cells, primary screen, cell-based, HTS (AID 1508626;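 active = luciferase signal above three times the same-plate solvent-only control wells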;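 note: luciferase driven by Gal4-ERK5 fusion binding five Gal4 sites before minimal TATA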); settings: HeLa Gal4-ERK5 transactivation, 18 h, at 5 µM, stronger effect = higher value
# [17] = system: F380Y; test: modulators of BK channel variants, profiling panel, selectivity assay, cell-based, U2OS BacMam, thallium flux, beta subunits (AID 1259406;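 active = thallium flux through the channel raised or lowered by more than 3 SD from vehicle-only wells, actives on both sides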;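 note: initial slope of Thallos dye fluorescence rise after thallium is added; log ratio against the mean of 0.3% DMSO vehicle wells on the same plate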); settings: at 30 µM
# [18] = system: F380Y/beta2Delta; test: as above; settings: at 30 µM
# [19] = molecular target: Calcium-activated potassium channel subunit alpha-1 (Homo sapiens) + Leucine-rich repeat-containing protein 26 (Homo sapiens) (UniProt Q12791+Q2I0M4); test: as above; settings: F380Y/Slo1WT/gamma1, at 30 µM
# [20] = sensitizers of A549 cells to miR-34 induction, primary screen, imaging, A549 dox-inducible miR-34, nuclei and caspase counts (AID 1347080;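 active = compounds whose cell count with miR-34 switched on is under 0.7 times the count with it off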); settings: A549 miR-34 inducible, Hoechst nuclei count, 48 h
# [21] = measured here: epithelial PC-3E GFP cell survival
# [22] = measured here: mesenchymal TEM4-18 mCherry cell survival
# [23] = MELAS cybrid survival, CellTiter-Glo 48 h, stronger effect = higher value
# [24] = Rieske KO mouse fibroblast survival, CellTiter-Glo 72 h
# Chain of Mitogen-activated protein kinase 7 (Homo sapiens) (Q13164 whole entry, looked up, the tested form may be a part): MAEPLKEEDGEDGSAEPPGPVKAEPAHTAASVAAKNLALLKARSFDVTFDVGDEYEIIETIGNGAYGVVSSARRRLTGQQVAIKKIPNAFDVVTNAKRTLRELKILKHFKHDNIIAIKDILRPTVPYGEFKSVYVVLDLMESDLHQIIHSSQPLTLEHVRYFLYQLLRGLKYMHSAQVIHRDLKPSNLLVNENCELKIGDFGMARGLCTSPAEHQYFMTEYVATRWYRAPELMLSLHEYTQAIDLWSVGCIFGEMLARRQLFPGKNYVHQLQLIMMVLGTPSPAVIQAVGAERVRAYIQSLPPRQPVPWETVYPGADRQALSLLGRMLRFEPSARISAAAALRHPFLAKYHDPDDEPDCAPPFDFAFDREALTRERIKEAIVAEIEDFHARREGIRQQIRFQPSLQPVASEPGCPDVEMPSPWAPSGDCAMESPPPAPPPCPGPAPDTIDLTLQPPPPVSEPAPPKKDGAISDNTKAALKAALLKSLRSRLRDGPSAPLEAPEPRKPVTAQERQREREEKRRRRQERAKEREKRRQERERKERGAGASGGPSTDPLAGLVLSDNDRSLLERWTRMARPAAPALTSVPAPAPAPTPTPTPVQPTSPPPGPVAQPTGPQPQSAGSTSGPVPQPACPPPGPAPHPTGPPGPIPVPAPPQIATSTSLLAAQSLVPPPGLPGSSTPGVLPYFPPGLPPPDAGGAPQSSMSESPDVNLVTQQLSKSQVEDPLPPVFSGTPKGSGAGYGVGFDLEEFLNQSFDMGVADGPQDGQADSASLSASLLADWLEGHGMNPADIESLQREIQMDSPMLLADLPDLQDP
# Chain of NAD(+) hydrolase SARM1 (Homo sapiens) (Q6SZW1 whole entry, looked up, the tested form may be a part): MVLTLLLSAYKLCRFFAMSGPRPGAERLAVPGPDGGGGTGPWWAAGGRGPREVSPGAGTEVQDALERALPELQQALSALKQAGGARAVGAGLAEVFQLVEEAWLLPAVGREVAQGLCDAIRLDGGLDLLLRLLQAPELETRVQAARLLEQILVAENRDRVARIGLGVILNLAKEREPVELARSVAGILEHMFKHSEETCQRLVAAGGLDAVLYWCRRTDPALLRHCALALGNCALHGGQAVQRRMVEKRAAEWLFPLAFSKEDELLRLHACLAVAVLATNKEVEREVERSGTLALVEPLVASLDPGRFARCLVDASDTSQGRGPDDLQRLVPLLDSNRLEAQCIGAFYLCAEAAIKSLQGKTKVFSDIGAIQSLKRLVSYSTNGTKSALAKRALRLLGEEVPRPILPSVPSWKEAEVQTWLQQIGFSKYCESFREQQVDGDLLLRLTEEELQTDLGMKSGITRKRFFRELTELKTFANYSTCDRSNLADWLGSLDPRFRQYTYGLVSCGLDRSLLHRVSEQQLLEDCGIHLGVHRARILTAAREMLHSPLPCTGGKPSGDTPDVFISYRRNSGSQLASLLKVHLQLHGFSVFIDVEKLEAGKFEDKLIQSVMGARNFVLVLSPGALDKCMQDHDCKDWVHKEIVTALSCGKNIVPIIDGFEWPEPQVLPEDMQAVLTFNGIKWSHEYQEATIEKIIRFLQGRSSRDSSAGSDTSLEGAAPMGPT
# Chain of 6-phosphogluconate dehydrogenase, decarboxylating (Homo sapiens) (P52209 whole entry, looked up): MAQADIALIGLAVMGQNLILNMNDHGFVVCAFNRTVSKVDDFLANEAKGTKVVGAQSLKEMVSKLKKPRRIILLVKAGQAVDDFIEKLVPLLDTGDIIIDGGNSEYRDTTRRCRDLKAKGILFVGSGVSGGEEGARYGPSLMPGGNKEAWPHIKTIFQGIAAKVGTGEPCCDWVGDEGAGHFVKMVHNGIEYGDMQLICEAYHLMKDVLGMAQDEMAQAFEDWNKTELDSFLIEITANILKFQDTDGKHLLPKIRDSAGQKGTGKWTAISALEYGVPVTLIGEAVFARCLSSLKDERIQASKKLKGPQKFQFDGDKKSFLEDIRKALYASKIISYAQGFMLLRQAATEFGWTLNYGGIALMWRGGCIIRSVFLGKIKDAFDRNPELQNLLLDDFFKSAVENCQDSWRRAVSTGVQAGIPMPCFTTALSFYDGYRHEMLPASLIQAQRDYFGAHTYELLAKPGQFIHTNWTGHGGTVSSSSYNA
# Chain of Calcium-activated potassium channel subunit alpha-1 (Homo sapiens) + Leucine-rich repeat-containing protein 26 (Homo sapiens) (Q2I0M4 whole entry, looked up, one chain of several): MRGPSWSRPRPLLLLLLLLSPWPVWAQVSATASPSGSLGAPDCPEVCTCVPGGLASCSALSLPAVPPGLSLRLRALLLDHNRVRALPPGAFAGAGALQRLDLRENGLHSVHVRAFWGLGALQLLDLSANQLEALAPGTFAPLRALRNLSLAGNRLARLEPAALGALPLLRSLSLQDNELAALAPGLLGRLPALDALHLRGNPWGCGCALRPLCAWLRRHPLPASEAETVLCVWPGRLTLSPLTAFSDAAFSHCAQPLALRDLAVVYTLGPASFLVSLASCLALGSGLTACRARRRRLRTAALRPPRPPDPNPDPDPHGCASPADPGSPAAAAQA
structure (smiles),measurement,setting,value
O=C(c1ccccc1)c1ccc2n1CCC2C(=O)O (configuration not stated),inhibition,[1],-2.77% (inactive)
same,inhibition,[2],-7.8% (inactive)
same,fluorescence ratio,[3],0.99 (inactive)
same,nuclear beta-catenin stimulation,[4]; at 10 µM,-0.4% (inactive)
same,nuclear beta-catenin stimulation,"[4]; stimulation, at 2 µM",-0.5%
same,insulin secretion stimulation,[5],0.8% (inactive)
same,viability decrease,[6],3.4% (inactive)
same,tube area decrease,[7],15.4% (inactive)
same,GLP1 secretion stimulation,[8],-3.6% (inactive)
same,inhibition of viability,[9],-1.1% (inactive)
same,viability decrease (inhibition),[10],1.1% (inactive)
same,viability decrease (inhibition),[11],11.4% (inactive)
same,inhibition,[12],6.58% (inactive)
same,red/green cell ratio (normalised),[13],1.03 (inactive)
same,normalised cell number,[13]; [21],1.2
same,normalised cell number,[13]; [22],1.24
same,z-score,[14]; [23],0.234 (inactive) and -0.244 (inactive) and -0.284 (inactive)
same,z-score,[14]; [24],-0.239 and 0.894 and -0.237
same,remaining NAD,[15],10 nM (inactive)
same,luciferase signal,[16],36 AU (inactive)
Nc1c2c(nc3ccccc13)CCCC2,inhibition,[1],-4.36% (inactive)
same,inhibition,[2],-0.1% (inactive)
same,fluorescence ratio,[3],0.85 (inactive)
same,nuclear beta-catenin stimulation,[4]; at 10 µM,1.3% (inactive)
same,nuclear beta-catenin stimulation,"[4]; stimulation, at 2 µM",2.2%
same,insulin secretion stimulation,[5],32.7% (active)
same,viability decrease,[6],2.75% (inactive)
same,tube area decrease,[7],19% (inactive)
same,GLP1 secretion stimulation,[8],13% (inactive)
same,inhibition of viability,[9],4.9% (inactive)
same,viability decrease (inhibition),[10],22.5% (inactive)
same,viability decrease (inhibition),[11],3.1% (inactive)
same,inhibition,[12],-0.369% (inactive)
same,red/green cell ratio (normalised),[13],1.47 (inactive)
same,normalised cell number,[13]; [21],0.89
same,normalised cell number,[13]; [22],1.3
same,z-score,[14]; [23],0.221 (inactive) and 0.852 (inactive)
same,z-score,[14]; [24],0.161 and -0.102
same,remaining NAD,[15],10 nM (inactive)
same,luciferase signal,[16],164 AU (inactive)
same,log fold change Tl+ flux,[17],0.0646 (inactive)
same,log fold change Tl+ flux,[18],-0.00945 (inactive)
same,log fold change Tl+ flux,[19],0.00974 (inactive)
CC(=O)OCC(=O)[C@@]12OC(C)(C)O[C@@H]1C[C@H]1[C@@H]3C[C@H](F)C4=CC(=O)C=C[C@]4(C)[C@@]3(F)[C@@H](O)C[C@@]12C,inhibition,[1],4.09% (inactive)
same,inhibition,[2],-1.24% (inactive)
same,fluorescence ratio,[3],1.01 (inactive)
same,nuclear beta-catenin stimulation,[4]; at 10 µM,1.1% (inactive)
same,nuclear beta-catenin stimulation,"[4]; stimulation, at 2 µM",2.1%
same,insulin secretion stimulation,[5],0.2% (inactive)
same,viability decrease,[6],-25.9% (inactive)
same,tube area decrease,[7],30.9% (inactive)
same,GLP1 secretion stimulation,[8],0.7% (inactive)
same,inhibition of viability,[9],20.4% (inactive)
same,viability decrease (inhibition),[10],-2.3% (inactive)
same,viability decrease (inhibition),[11],-3.8% (inactive)
same,inhibition,[12],-0.585% (inactive)
same,fold change,"[20]; stronger effect = lower value, cell number ratio, induced over uninduced",0.945 (inactive) and 0.813 (inactive)
same,fold change,[20]; measured here: relative caspase fold change +Dox/-Dox,2.11 and 1.02
same,cell count,"[20]; measured here: total cells with miR-34 induction, stronger effect = lower value",7270 and 6260
same,cell count,[20]; measured here: total cells without miR-34 induction,7700 and 7690
same,z-score,[14]; [23],0.454 (inactive)
same,z-score,[14]; [24],1.02
same,remaining NAD,[15],10 nM (inactive)
same,luciferase signal,[16],260 AU (active)
same,log fold change Tl+ flux,[17],0.00343 (inactive)
same,log fold change Tl+ flux,[18],-0.00446 (inactive)
same,log fold change Tl+ flux,[19],0.00932 (inactive)

# — PubChem BioAssay
